Source: PubChem BioAssay AID1159580 (chemical genetic matrix, 2015)
Screen size: about 5,500 compounds; about 2,000 (36%) were called active. Not shown: some 18% with an inconclusive outcome. Cut-off read from the data, not from the text of the source: active = normalized growth mostly below about 0.91 (no sharp cut-off); inconclusive = no clear call, values can overlap the other calls; inactive = mostly above about 0.92. The list shows a part of the results.

Assay: chemical genetic growth profiling, strain panel (AID 1159580);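 note: tested at 20 µM; growth read once vehicle control cultures reached saturation at 30 °C; 1 = growth at the plate median or of vehicle wells; lower values mean less growth of the strain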
Settings: growth OD
[1] = S. cerevisiae deletion strains, locus YAL013W, strain DEP1, stronger effect = lower value
[2] = S. cerevisiae deletion strains, locus YGR078C, strain PAC10, stronger effect = lower value
[3] = S. cerevisiae deletion strains, locus YJR075W, strain HOC1, stronger effect = lower value
[4] = S. cerevisiae deletion strains, locus YMR263W, strain SAP30, stronger effect = lower value
[5] = S. cerevisiae deletion strains, locus YNL153C, strain GIM3, stronger effect = lower value
[6] = S. cerevisiae deletion strains, locus YNL322C, strain KRE1, stronger effect = lower value
[7] = S. cerevisiae deletion strains, locus YBR229C, strain ROT2, stronger effect = lower value
[8] = S. cerevisiae deletion strains, locus YCL061C, strain MRC1, stronger effect = lower value
[9] = S. cerevisiae deletion strains, locus YDL101C, strain DUN1, stronger effect = lower value
[10] = S. cerevisiae deletion strains, locus YDL134C, strain PPH21, stronger effect = lower value
[11] = S. cerevisiae deletion strains, locus YDR150W, strain NUM1, stronger effect = lower value
[12] = S. cerevisiae deletion strains, locus YEL061C, strain CIN8, stronger effect = lower value
[13] = S. cerevisiae deletion strains, locus YHR030C, strain SLT2, stronger effect = lower value
[14] = S. cerevisiae deletion strains, locus YHR087W, strain rtc3, stronger effect = lower value
[15] = S. cerevisiae deletion strains, locus YJL187C, strain SWE1, stronger effect = lower value
[16] = S. cerevisiae deletion strains, locus YJR043C, strain POL32, stronger effect = lower value
[17] = S. cerevisiae deletion strains, locus YLR039C, strain RIC1, stronger effect = lower value
[18] = S. cerevisiae deletion strains, locus YLR058C, strain SHM2 (second series), stronger effect = lower value
[19] = S. cerevisiae deletion strains, locus YLR085C, strain ARP6, stronger effect = lower value
[20] = S. cerevisiae deletion strains, locus YLR262C, strain YPT6, stronger effect = lower value
[21] = S. cerevisiae deletion strains, locus YML094W, strain GIM5, stronger effect = lower value
[22] = S. cerevisiae deletion strains, locus YMR219W, strain ESC1, stronger effect = lower value
[23] = S. cerevisiae deletion strains, locus YNL298W, strain CLA4 (second series), stronger effect = lower value
[24] = S. cerevisiae deletion strains, locus YNR030W, strain Alg12, stronger effect = lower value
[25] = S. cerevisiae deletion strains, locus YPL055C, strain LGE1, stronger effect = lower value
[26] = S. cerevisiae deletion strains, locus YPL241C, strain CIN2, stronger effect = lower value
[27] = S. cerevisiae deletion strains, locus YPR135W, strain CTF4, stronger effect = lower value
[28] = S. cerevisiae strains, strain wild type, stronger effect = lower value

Measured: normalized growth

COc1ccccc1N1CCN(CCCCNS(=O)(=O)c2cccc3c(N(C)C)cccc23)CC1
inactive: [1] 0.944 | S. cerevisiae deletion strains, locus YAL040C, strain CLN3, stronger effect = lower value 0.979 | S. cerevisiae deletion strains, locus YCL061C, strain MRC1 (second series), stronger effect = lower value 0.976 | S. cerevisiae deletion strains, locus YDR363W, strain ESC2, stronger effect = lower value 0.939 | S. cerevisiae deletion strains, locus YER002W, strain NOP16, stronger effect = lower value 0.999 | [2] 0.997 | [3] 0.955 | [4] 0.979 | S. cerevisiae deletion strains, locus YMR307W, strain GAS1, stronger effect = lower value 0.994 | [5] 0.989 | S. cerevisiae deletion strains, locus YNL175C, strain NOP13, stronger effect = lower value 1.02 | S. cerevisiae deletion strains, locus YNL197C, strain WHI3, stronger effect = lower value 0.99 | S. cerevisiae deletion strains, locus YNL224C, strain SQS1, stronger effect = lower value 1.04 | [6] 0.951 | S. cerevisiae deletion strains, locus YOR083W, strain WHI5 (second series), stronger effect = lower value 1.02

NNC(=O)c1cnn(-c2ccc(Cl)cc2)c1C(F)(F)F
inactive: [1] 0.992 | [7] 0.996 | [8] 0.983 | [9] 0.993 | [10] 1.03 | [11] 0.94 | [12] 0.998 | [2] 1.01 | [13] 0.976 | [14] 0.986 | [15] 1 | [16] 0.946 | [3] 1.01 | [17] 0.909 | [18] 1 | [19] 0.976 | [20] 1.01 | [21] 0.967 | [22] 0.998 | [4] 0.977 | [5] 1 | [23] 1.01 | [6] 1 | [24] 1.03 | S. cerevisiae deletion strains, locus YOL006C, strain TOP1, stronger effect = lower value 1.02 | [25] 0.883 | [26] 0.989 | [27] 0.916 | [28] 1.01

CCOC(=O)c1cnn(-c2ccc(F)cc2)c1N
inactive: [1] 0.99 | [7] 0.992 | [9] 0.984 | [10] 1 | [11] 0.866 | [12] 0.984 | [2] 0.998 | S. cerevisiae deletion strains, locus YGR229C, strain SMI1, stronger effect = lower value 0.987 | [13] 1.07 | [14] 0.967 | [15] 0.989 | [16] 0.994 | [3] 0.9 | [17] 1.04 | [18] 0.995 | [19] 0.919 | [20] 1.04 | [21] 0.938 | [22] 0.995 | [4] 0.991 | [5] 0.974 | [23] 0.966 | [6] 0.987 | [24] 0.973 | [25] 0.869 | [26] 1.06 | [27] 0.844 | [28] 0.993

CCOC(=O)c1cnn(-c2ccc(N)cc2)c1C(F)(F)F
inactive: [1] 0.979 | [7] 0.992 | [8] 0.979 | [9] 0.992 | [11] 1.02 | [12] 0.918 | [2] 1.01 | [14] 1.02 | [16] 0.983 | [3] 1.04 | [18] 0.996 | [22] 0.99 | [4] 0.994 | [5] 0.984 | [23] 0.861 | [6] 1.01 | [24] 0.936 | [25] 0.91 | [26] 0.871 | [27] 0.797 | [28] 0.977
active: [13] 0.378 | [17] 0.429 | [19] 0.695 | [20] 0.472 | [21] 0.848
